High-throughput results deposited in PubChem by National Center for Advancing Translational Sciences (NCATS).
POLB inh: inhibitors of human DNA polymerase beta. P06746. Pol beta primer extension/strand displacement, fluorescence kinetic. Potency, µM (top dose mostly 114 µM), without a hit: at the top dose activity change, negative = inhibition, actives largely listed as inhibitors. actives 1.3% (n = 340,000). AID 485314; note: potency is the fitted concentration of half-maximal effect; % is set by controls: 0 for no effect and ±100 for the full control effect
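Pol beta (10 nM) and compounds were preincubated 15 min at room temperature, then 50 nM substrate (final) started primer extension/strand displacement. Reads were taken at 0 and 10 min; concentration-response data were fitted to a four-parameter Hill equation.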
POLK inh: inhibitors of human DNA polymerase kappa; purified Pol kappa, fluorescent DNA synthesis assay, 10 min; Potency, µM (top dose mostly 107 µM), without a hit: top-dose activity, negative = inhibition, hits mostly inhibitors; actives 0.53% (n = 400,000); AID 588579; note: potency is the fitted concentration of half-maximal effect; % is set by controls: 0 for no effect and ±100 for the full control effect
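Fluorescent qHTS in 1536-well format: enzyme (10 nM) and compound sat 15 min at room temperature before 50 nM substrate (final) was added. Signal taken at 0 and 10 min; no-enzyme buffer wells were negative controls.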
POLI inh: blocks human DNA polymerase iota activity | Pol iota fluorescent replication assay, 10 min | Potency, µM (highest dose often 115 µM), without a hit: at the top dose activity, negative = inhibition, hits mostly inhibitors | actives 1% (n = 390,000) | Q9UNA4; note: potency is the fitted concentration of half-maximal effect
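Pol iota at 10 nM preincubated 15 min with compounds at room temperature; reaction started with fluorescent substrate, 50 nM final. Fluorescence read kinetically at 0 and 10 min; buffer-only wells as negative control.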
PI5P4Ka inh: inhibitors of human PI5P4K alpha; P48426; PI5P4Kalpha enzyme, ADP-Glo luminescence, 60 min; hits give low values; max response, %; actives 1.2% (n = 330,000); active = max response of -50% or lower; inconclusive = between -30% and -50%; inactive = -30% or higher; note: value at the top dose of about 77 µM; % is set by controls: 0 for no effect and ±100 for the full control effect
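Reactions run in 0.038 M HEPES pH 7.4, 0.28 mM EGTA, 0.1% CHAPS and 5% DMSO, with PI5P4Kalpha, substrate, compound and 5 microM ATP final, one hour at room temperature. Readout is ADP-Glo luminescence.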
POLH inh: inhibitors of human DNA polymerase eta. Q9Y253. recombinant Pol eta, fluorescent DNA replication assay. Potency, µM (series often up to 114 µM), for inactives: at the top dose activity change, negative = inhibition, most hits filed as inhibitors. actives 1.2% (n = 390,000). AID 588591; note: potency is the fitted concentration of half-maximal effect; % is set by controls: 0 for no effect and ±100 for the full control effect
Target sequence (Q9Y253 whole entry, looked up): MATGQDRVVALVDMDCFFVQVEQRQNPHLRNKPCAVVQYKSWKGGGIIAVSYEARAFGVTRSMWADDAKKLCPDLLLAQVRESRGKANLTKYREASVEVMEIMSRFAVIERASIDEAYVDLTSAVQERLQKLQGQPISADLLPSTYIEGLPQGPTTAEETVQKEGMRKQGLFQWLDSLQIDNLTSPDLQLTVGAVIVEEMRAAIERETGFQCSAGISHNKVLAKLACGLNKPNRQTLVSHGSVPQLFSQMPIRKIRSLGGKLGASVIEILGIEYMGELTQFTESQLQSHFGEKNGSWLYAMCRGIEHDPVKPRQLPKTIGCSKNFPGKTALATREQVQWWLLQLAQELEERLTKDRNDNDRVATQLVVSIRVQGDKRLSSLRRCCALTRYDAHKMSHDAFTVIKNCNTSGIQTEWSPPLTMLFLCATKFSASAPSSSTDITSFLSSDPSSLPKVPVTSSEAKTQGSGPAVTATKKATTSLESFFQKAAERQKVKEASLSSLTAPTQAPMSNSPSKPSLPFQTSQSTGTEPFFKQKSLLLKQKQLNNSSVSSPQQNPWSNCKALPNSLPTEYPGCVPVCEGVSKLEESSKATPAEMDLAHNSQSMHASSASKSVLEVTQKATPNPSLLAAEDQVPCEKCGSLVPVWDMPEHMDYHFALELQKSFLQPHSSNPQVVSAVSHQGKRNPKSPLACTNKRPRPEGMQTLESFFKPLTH
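Fluorescent replication assay: 50 nM final substrate added after a 15 min room-temperature compound preincubation with 10 nM enzyme. Signal taken at 0 min and again at 10 min.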
12-LOX inh: inhibitors of human 12S-lipoxygenase ALOX12; P18054; actives 1.1% (n = 580,000); Potency, µM (series often up to 108 µM), without a hit: top-dose activity change, negative = inhibition, actives largely listed as inhibitors; purified 12hLO, xylenol orange hydroperoxide absorbance; note: potency is the fitted concentration of half-maximal effect; % is set by controls: 0 for no effect and ±100 for the full control effect
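Hydroperoxide product was detected by ferrous iron/xylenol orange as the 573 to 405 nm absorbance ratio. Arachidonic acid at 40 uM (final) was turned over for 30 min at room temperature by 150 nM human 12hLO, pH 7.0 Hepes buffer, after 15 min compound preincubation.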
An asterisk follows results filed as active; [ ] = another dose, or the depositor's remark. An excerpt weighted towards active compounds, which were near 2.9% of everything screened. Unless noted, calls come from the whole dose curve; as a rule, active = well fitted inhibition curve with a large enough effect; inconclusive = small, poorly fitted or top-dose-only effect, or another doubt; inactive = no such curve, though single readings can be large or run the other way.

How did CC1(C)Cc2c(C#N)c(NCCc3ccccc3)nc(-c3ccco3)c2CO1 do in these assays?
POLB inh: 16%; POLK inh: -2%; POLI inh: 79µM*; PI5P4Ka inh: -19; POLH inh: 89µM*; 12-LOX inh: inconclusive

What do the screens show for `O=c1[nH]c2ccc(S(=O)(=O)Nc3cc(Cl)ccc3O)cc2o1`?
POLB inh: inconclusive; POLK inh: inconclusive; POLI inh: inconclusive; POLH inh: 89µM*; 12-LOX inh: 5%

How did COc1ccnc(-c2nnc3ccc(N4CCc5ccccc5CC4)nn23)c1 do in these assays?
12-LOX inh: 50µM*

How did CC(C)c1ccc(NC(=O)CSc2nc3ccccc3nc2N2CCCC2)cc1 do in these assays?
POLB inh: 1%; POLK inh: -10%; POLI inh: 14%; PI5P4Ka inh: 8; POLH inh: -14%; 12-LOX inh: 6.3µM*

Results for O=[N+]([O-])c1ccccc1/C=C/C=N/n1c(-c2cc(-c3ccccc3)n[nH]2)n[nH]c1=S ?
POLB inh: 10µM*; POLK inh: -16%; POLI inh: inconclusive; PI5P4Ka inh: inconclusive; POLH inh: 32µM*; 12-LOX inh: inconclusive

What do the screens show for `CCc1nn2c(=O)cc(COC(=O)c3cccc(NC(=O)c4cccs4)c3)nc2s1`?
POLB inh: 1%; POLK inh: -2%[60.1 µM]; POLI inh: 89µM*; POLH inh: -12%; 12-LOX inh: -17%

How did CC1C(=O)Nc2ccc(S(=O)(=O)N3CCN(c4cccc(Cl)c4)CC3)cc2NC1=O (centres undefined) do in these assays?
POLB inh: -2%; POLK inh: -2%; POLI inh: -15%; PI5P4Ka inh: 3; POLH inh: -12%; 12-LOX inh: -8%

What do the screens show for `Cc1nc2nc(C)n(-c3ccccc3)c2s1`?
POLB inh: -1%; POLK inh: -6%; POLI inh: inconclusive; PI5P4Ka inh: inconclusive; POLH inh: 14µM*; 12-LOX inh: inconclusive

Results for COC1=CC(=O)C(C2CC(=O)c3c(O)cc(O)cc3O2)=CC1=O (centres undefined) ?
POLK inh: 32µM*; POLI inh: inconclusive; PI5P4Ka inh: inconclusive; POLH inh: inconclusive; 12-LOX inh: inconclusive

What do the screens show for `COCCCn1c(=NC(=O)c2ccccc2)c(C#N)cc2c(=O)n3cccc(C)c3nc21`?
POLB inh: 7%; POLK inh: -4%; POLI inh: 183%; PI5P4Ka inh: -7; POLH inh: -13%; 12-LOX inh: inconclusive

Results for O=C(Nc1cccc(S(=O)(=O)NC2=NCCCCC2)c1)c1cc(-c2ccccc2)nc2ccccc12 ?
POLB inh: 9%; POLK inh: -10%; POLI inh: 9%; PI5P4Ka inh: -1; POLH inh: -4%; 12-LOX inh: 2%

How did CC(=O)NC1(C)CCN(Cc2ccccc2-c2ccc3ccccc3c2)C1 (centres undefined) do in these assays?
12-LOX inh: 32µM*

What do the screens show for `COc1ccc(N2CCN(CC(O)COc3ccc(C)c(C)c3)CC2)cc1` (centres undefined)?
POLB inh: 29%; POLK inh: 6%; POLI inh: 3%; PI5P4Ka inh: 0; POLH inh: -16%; 12-LOX inh: inconclusive

What do the screens show for `O=C(Nc1ccc2oc(-c3ccncc3)nc2c1)c1ccc(Cl)cc1`?
12-LOX inh: 10%

Results for COc1ccc(S(=O)(=O)N2CCCCCC2)cc1NC(=O)CSc1nnc2ccccn12 ?
12-LOX inh: -4%

Results for COc1c(O)cc2oc(-c3ccc(O)cc3)cc(=O)c2c1O ?
POLB inh: inconclusive; POLK inh: inconclusive; POLI inh: -7%; PI5P4Ka inh: -29; POLH inh: -8%; 12-LOX inh: inconclusive

Results for CC(C)/C(=N/O)c1ccc(OCCOc2ccc(/C(=N\O)C(C)C)cc2)cc1 ?
12-LOX inh: 20%

Results for O=C(CN1CCCCC1c1nc2ccccc2s1)NC(=O)Nc1ccc2c(c1)OCCO2 (centres undefined) ?
12-LOX inh: 0%

How did COc1ccc(C=C(C#N)C(=O)c2ccccc2)cc1 do in these assays?
PI5P4Ka inh: -1; 12-LOX inh: 8%

How did O=C(Nc1cccc(F)c1)c1cc(-c2ccc[nH]2)n[nH]1 do in these assays?
12-LOX inh: 20µM*

How did COCCN1CCCN(C(=O)c2ccc(F)c(F)c2)c2ccccc21 do in these assays?
12-LOX inh: 45µM*

What do the screens show for `Cc1ccc(C(=O)COc2ccc3c(C)cc(=O)oc3c2)cc1`?
POLB inh: 8%; POLK inh: 0%; POLI inh: 6%; PI5P4Ka inh: -2; POLH inh: -15%; 12-LOX inh: 0%

What do the screens show for `CCN1CCCC1CNCc1cccc(OC)c1OCc1ccccc1F` (centres undefined)?
POLB inh: 2%; POLK inh: -2%; POLI inh: 89µM*; POLH inh: -1%; 12-LOX inh: 0%

What do the screens show for `CONC(=O)c1sc2nc(C(C)(C)C)nc(C)c2c1C`?
12-LOX inh: -6%

How did CC(C)Oc1ccc(C(=O)N/N=C/c2ccc(-c3ccc(S(=O)(=O)Nc4ncccn4)cc3)o2)cc1 do in these assays?
POLB inh: 1%; POLK inh: 45µM*; POLI inh: inconclusive; PI5P4Ka inh: inconclusive; POLH inh: 2.8µM*; 12-LOX inh: -7%

Results for COc1ccc(Cl)cc1NC(=O)Cn1ncc2c3ccccc3n(Cc3ccccc3)c2c1=O ?
POLB inh: 7%; POLK inh: -4%; POLI inh: -12%; POLH inh: -6%; 12-LOX inh: -24%

How did CCCCc1c(C)c2ccc(OCC(C)=O)c(C)c2oc1=O do in these assays?
12-LOX inh: 23%

Results for Clc1cccc(N/N=C(/c2ccccc2)c2ccncc2)c1 ?
12-LOX inh: 40µM*

Results for CCCn1c(=O)n(CCC(=O)NC2(c3noc(C)n3)CCCCC2)c2ccccc21 ?
12-LOX inh: 11%

What do the screens show for `CCOc1cc(C(c2c(C)[nH]c3ccccc23)c2c(C)[nH]c3ccccc23)ccc1O`?
12-LOX inh: 7.9µM*
